The campaign covered roughly 5,500 compounds. About 2,000 (36%) were called active. Another 18% or so got no clear call; they are omitted. No stated cut-off is given here; in the data, active means normalized growth mostly below about 0.91 (no sharp cut-off); inconclusive means no clear call, values can overlap the other calls; inactive means mostly above about 0.92. This is one part of the list.
Test: chemical genetic growth profiling, strain panel (AID 1159580);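 further: tested at 20 µM; growth read once vehicle control cultures reached saturation at 30 °C; 1 = growth at the plate median or of vehicle wells; lower values mean less growth of the strain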
Conditions: S. cerevisiae deletion strains, growth OD

Measured: normalized growth

COc1ccc(CN2CSC(=S)N(Cc3ccc(OC)cc3)C2)cc1
inactive: locus YAR019C, strain CDC15, active compounds read low 0.952 | locus YBL105C, strain PKC1, active compounds read low 0.98 | locus YBR135W, strain CKS1, active compounds read low 0.972 | locus YBR136W, strain MEC1, active compounds read low 0.968 | locus YBR160W, strain CDC28, active compounds read low 0.974 | locus YDL017W, strain CDC7, active compounds read low 0.981 | locus YDL028C, strain MPS1, active compounds read low 0.951 | locus YDL101C, strain DUN1, active compounds read low 0.992 | locus YDL108W, strain KIN28, active compounds read low 0.955 | locus YDL132W, strain cdc53, active compounds read low 0.966 | locus YDL214C, strain PRR2, active compounds read low 0.937 | locus YDR052C, strain DBF4, active compounds read low 0.975 | locus YDR054C, strain cdc34, active compounds read low 0.961 | locus YDR226W, strain ADK1, active compounds read low 0.961 | locus YDR477W, strain SNF1, active compounds read low 0.958 | locus YER123W, strain YCK3, active compounds read low 0.891 | locus YER133W, strain GLC7, active compounds read low 0.946 | locus YFL009W, strain cdc4, active compounds read low 0.957 | locus YFL029C, strain CAK1, active compounds read low 0.95 | locus YFR003C, strain YPI1, active compounds read low 0.967 | locus YFR019W, strain FAB1, active compounds read low 0.961 | locus YFR028C, strain CDC14, active compounds read low 0.957 | locus YGR040W, strain KSS1, active compounds read low 0.947 | locus YGR052W, strain FMP48, active compounds read low 0.996 | locus YGR092W, strain DBF2, active compounds read low 0.864 | locus YHR030C, strain SLT2, active compounds read low 0.97 | locus YHR079C, strain IRE1, active compounds read low 0.908 | locus YHR082C, strain KSP1, active compounds read low 0.999 | locus YHR205W, strain SCH9, active compounds read low 0.891 | locus YIL147C, strain SLN1, active compounds read low 0.95 | locus YJL095W, strain BCK1, active compounds read low 0.981 | locus YJL128C, strain PBS2, active compounds read low 0.952 | locus YJL157C, strain FAR1, active compounds read low 0.954 | locus YJR016C, strain ILV3, active compounds read low 0.965 | locus YJR066W, strain TOR1 (second series), active compounds read low 0.94 | locus YJR066W, strain TOR1, active compounds read low 0.998 | locus YKL048C, strain ELM1, active compounds read low 0.958 | locus YKL067W, strain YNK1, active compounds read low 0.954 | locus YKL101W, strain HSL1, active compounds read low 0.94 | locus YKL193C, strain SDS22, active compounds read low 0.964 | locus YKL203C, strain TOR2, active compounds read low 0.989 | locus YLR113W, strain HOG1, active compounds read low 0.91 | locus YLR133W, strain CKI1, active compounds read low 0.961 | locus YLR403W, strain SFP1, active compounds read low 0.927 | locus YML070W, strain DAK1, active compounds read low 0.935 | locus YMR001C, strain CDC5, active compounds read low 0.978 | locus YMR205C, strain PFK2 (second series), active compounds read low 0.945 | locus YMR277W, strain FCP1, active compounds read low 0.97 | locus YNL006W, strain LST8, active compounds read low 0.945 | locus YNL020C, strain ARK1, active compounds read low 0.94 | locus YNL161W, strain CBK1, active compounds read low 0.987 | locus YNL183C, strain NPR1, active compounds read low 0.951 | locus YNL207W, strain RIO2, active compounds read low 0.964 | locus YNL222W, strain SSU72, active compounds read low 0.966 | locus YNL307C, strain MCK1 (second series), active compounds read low 0.905 | locus YOL078W, strain AVO1, active compounds read low 0.967 | locus YOL136C, strain PFK27, active compounds read low 0.956 | locus YOR061W, strain CKA2, active compounds read low 0.939 | locus YOR119C, strain RIO1, active compounds read low 0.985 | locus YOR231W, strain MKK1, active compounds read low 0.937 | locus YOR329C, strain SCD5, active compounds read low 0.979 | locus YPL031C, strain PHO85, active compounds read low 0.95 | locus YPL153C, strain RAD53, active compounds read low 0.931 | locus YPL204W, strain HRR25, active compounds read low 0.931 | locus YPL209C, strain IPL1, active compounds read low 0.966 | locus YPL256C, strain CLN2, active compounds read low 0.953 | locus YPR025C, strain CCL1, active compounds read low 0.98 | locus YPR106W, strain ISR1, active compounds read low 0.983 | locus YPR111W, strain DBF20, active compounds read low 0.979 | strain NNK1, active compounds read low 0.984 | strain TSCII, active compounds read low 0.964

Source: PubChem BioAssay AID1159580 (chemical genetic matrix, 2015)
